# Measured values taken from PubChem BioAssay (EPA / NIEHS).
# Values joined by “and” are separate entries in the source; they are usually repeats but may differ in a detail not shown here. Identical values can stand only once. Inconclusive results are not listed. Some structures have more than one record in an assay (separate samples or runs), and their calls can disagree. Active and inactive are the calls of the source. Rule for the calls, unless noted: active = hit-call score of the fitted dose curve at least 0.9, where 1 is the maximum; inconclusive = response in the unintended direction; inactive = score below 0.9.
# Columns and labels:
# [1] = target: Cytochrome P450 2C19 (Homo sapiens) (UniProt P33261); experiment: NVS_ADME_hCYP2C19: NovaScreen (NVS) CYP450-related Enzyme Activity (ADME) Assay for human CYP2C19 (AID 2283113);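 for AC50: potency for inhibition seen as loss of fluorescent signal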
# Summary of the method: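 Chemicals first screened in duplicate at 10 uM against recombinant human enzyme produced in insect cells; confirmed actives then run as concentration series. Fluorogenic substrate turnover read by fluorescence after 1 h, normalised to acetonitrile.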
# [2] = target: human Casein Kinase 2- alpha 2 beta 2 (CK2a2b2), CSNK2A1 (gene 1457) (UniProt P68400); experiment: NVS_ENZ_hCK2a2b2: NovaScreen (NVS) Enzymatic Assay for human Casein Kinase 2- alpha 2 beta 2 (CK2a2b2) (AID 2283147)
# Sequence of human Casein Kinase 2- alpha 2 beta 2 (CK2a2b2), CSNK2A1 (gene 1457) (P68400 whole entry, looked up): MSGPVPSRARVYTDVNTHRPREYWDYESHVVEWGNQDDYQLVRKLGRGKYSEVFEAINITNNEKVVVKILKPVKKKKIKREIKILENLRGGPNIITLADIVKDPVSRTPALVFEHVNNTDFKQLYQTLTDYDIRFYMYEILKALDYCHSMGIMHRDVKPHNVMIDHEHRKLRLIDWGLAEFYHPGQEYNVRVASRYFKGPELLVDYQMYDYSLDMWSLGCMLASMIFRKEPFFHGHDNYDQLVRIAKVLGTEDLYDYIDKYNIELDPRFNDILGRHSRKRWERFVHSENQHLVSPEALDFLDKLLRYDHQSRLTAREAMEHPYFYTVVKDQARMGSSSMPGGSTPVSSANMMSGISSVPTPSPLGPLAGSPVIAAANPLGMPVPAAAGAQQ
# Summary of the method: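 Compounds were first screened in duplicate at 25 uM, and those passing the threshold were re-tested in concentration series up to a 50 uM maximum. Kinase activity of recombinant human CK2 α2β2 was measured 1 h after dosing by fluorescent substrate/product mobility-shift separation.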
# [3] = target: human Casein Kinase 1-delta (CK1D), CSNK1D (gene 1453) (UniProt P48730); experiment: NVS_ENZ_hCK1D: NovaScreen (NVS) Enzymatic Assay for human Casein Kinase 1-delta (CK1D) (AID 2283148)
# Sequence of human Casein Kinase 1-delta (CK1D), CSNK1D (gene 1453) (P48730 whole entry, looked up): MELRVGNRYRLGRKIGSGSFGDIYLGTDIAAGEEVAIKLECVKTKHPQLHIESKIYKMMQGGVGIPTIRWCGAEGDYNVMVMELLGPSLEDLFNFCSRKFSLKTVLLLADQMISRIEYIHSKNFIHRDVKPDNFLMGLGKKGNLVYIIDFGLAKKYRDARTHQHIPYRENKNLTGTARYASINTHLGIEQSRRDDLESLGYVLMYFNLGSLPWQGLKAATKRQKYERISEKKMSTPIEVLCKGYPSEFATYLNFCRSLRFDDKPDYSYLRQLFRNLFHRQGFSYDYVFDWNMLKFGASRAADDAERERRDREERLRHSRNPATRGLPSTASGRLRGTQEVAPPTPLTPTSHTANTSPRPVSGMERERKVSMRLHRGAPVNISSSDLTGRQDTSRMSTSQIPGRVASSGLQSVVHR
# Summary of the method: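 Recombinant human CK1-delta, cell-free; fluorescent substrate with electrophoretic mobility-shift separation of product, read 1 h after dosing. Single 25 uM duplicate screen, then concentration-response up to 50 uM; loss of signal vs DMSO.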
# [4] = target: human Acid Phosphatase 1 (ACP1), ACP1 (gene 52) (UniProt P24666); experiment: NVS_ENZ_hACP1: NovaScreen (NVS) Enzymatic Assay for human Acid Phosphatase 1 (ACP1) (AID 2283136)
# Sequence of human Acid Phosphatase 1 (ACP1), ACP1 (gene 52) (P24666 whole entry, looked up): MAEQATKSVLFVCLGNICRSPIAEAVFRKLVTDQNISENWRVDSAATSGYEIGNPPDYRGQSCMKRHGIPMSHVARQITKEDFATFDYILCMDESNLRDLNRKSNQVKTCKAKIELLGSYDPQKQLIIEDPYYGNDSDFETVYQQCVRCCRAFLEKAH
# Summary of the method: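 Cell-free fluorescence read-out of phosphatase activity, substrate and product separated by mobility shift, taken 1.5 h after compound addition; protein produced in Sf9. Single 25 uM duplicate screen, followed by concentration series for actives, scored as signal loss relative to DMSO.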
# [5] = target: human Caspase 5 (CASP5), CASP5 (gene 838) (UniProt P51878); experiment: NVS_ENZ_hCASP5: NovaScreen (NVS) Enzymatic Assay for human Caspase 5 (CASP5) (AID 2283137)
# Sequence of human Caspase 5 (CASP5), CASP5 (gene 838) (P51878 whole entry, looked up): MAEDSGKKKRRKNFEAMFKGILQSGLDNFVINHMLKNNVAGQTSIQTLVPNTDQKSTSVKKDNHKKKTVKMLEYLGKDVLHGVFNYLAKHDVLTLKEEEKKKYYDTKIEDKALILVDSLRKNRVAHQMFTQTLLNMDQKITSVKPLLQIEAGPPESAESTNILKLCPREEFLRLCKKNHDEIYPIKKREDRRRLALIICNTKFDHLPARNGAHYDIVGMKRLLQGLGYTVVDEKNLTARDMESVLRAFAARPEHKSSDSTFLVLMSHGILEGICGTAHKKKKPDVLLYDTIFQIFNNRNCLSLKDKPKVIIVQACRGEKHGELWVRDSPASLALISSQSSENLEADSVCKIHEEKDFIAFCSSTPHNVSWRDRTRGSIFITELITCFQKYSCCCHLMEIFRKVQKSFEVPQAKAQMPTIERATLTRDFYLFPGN
# Summary of the method: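 Fluorescent substrate readout of CASP5 activity (loss-of-signal), measured 2 h post-dose. Protein expressed in E. coli. Primary screen duplicate at 25 uM; actives meeting threshold (e.g., 30% inhibition) rerun singleton, max 50 uM.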
# CDK2 (gene 1017) = CDK2 (gene 1017) (UniProt P24941); experiment: NVS_ENZ_hCDK2: NovaScreen (NVS) Enzymatic Assay for human Cyclin-Cependent Kinase 2 (CDK2) (AID 2283144)
# Summary of the method: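 Compounds screened in duplicate at 25 uM, then in singleton concentration-response to a maximum of 50 uM, against recombinant CDK2; kinase activity read 1 hr after dosing by fluorescence with mobility-shift separation of substrate and product.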
# [6] = target: human Caspase 8 (CASP8), CASP8 (gene 841) (UniProt Q14790); experiment: NVS_ENZ_hCASP8: NovaScreen (NVS) Enzymatic Assay for human Caspase 8 (CASP8) (AID 2283146)
# Sequence of human Caspase 8 (CASP8), CASP8 (gene 841) (Q14790 whole entry, looked up): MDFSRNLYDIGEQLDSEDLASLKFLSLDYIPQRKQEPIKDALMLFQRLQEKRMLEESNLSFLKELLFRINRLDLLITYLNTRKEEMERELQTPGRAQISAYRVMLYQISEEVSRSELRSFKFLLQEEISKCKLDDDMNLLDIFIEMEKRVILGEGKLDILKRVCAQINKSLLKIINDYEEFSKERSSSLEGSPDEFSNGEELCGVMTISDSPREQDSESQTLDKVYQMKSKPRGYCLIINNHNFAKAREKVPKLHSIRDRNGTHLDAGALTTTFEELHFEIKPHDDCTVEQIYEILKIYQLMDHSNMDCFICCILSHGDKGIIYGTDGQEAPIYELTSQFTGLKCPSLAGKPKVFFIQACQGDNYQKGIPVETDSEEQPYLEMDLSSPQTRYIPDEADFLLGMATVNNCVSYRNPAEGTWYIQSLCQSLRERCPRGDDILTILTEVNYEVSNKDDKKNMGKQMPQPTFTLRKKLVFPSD
# Summary of the method: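 The primary screen tested compounds in duplicate at a single 25 uM concentration, with actives followed up in concentration series. Activity of recombinant (E. coli) protease was measured by fluorescence 1 h post-dose, as signal loss against DMSO.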
# Caspase-3 (Homo sapiens) = Caspase-3 (Homo sapiens) (UniProt P42574); experiment: NVS_ENZ_hCASP3: NovaScreen (NVS) Enzymatic Assay for human Caspase 3 (CASP3) (AID 2283139)
# Sequence of Caspase-3 (Homo sapiens) (P42574 whole entry, looked up): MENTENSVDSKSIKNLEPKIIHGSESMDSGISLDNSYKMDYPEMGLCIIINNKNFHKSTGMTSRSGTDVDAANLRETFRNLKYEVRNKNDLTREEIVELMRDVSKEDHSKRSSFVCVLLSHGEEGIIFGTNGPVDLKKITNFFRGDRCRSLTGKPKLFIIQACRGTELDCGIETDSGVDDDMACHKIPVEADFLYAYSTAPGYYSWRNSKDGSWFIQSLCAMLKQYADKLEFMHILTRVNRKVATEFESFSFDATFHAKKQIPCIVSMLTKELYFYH
# Summary of the method: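 Single-concentration screening at 25 uM in duplicate, with concentration-response follow-up to a 50 uM maximum for chemicals passing the threshold. Caspase-3 (human, E. coli-expressed) activity was read as substrate fluorescence after 1 h, with loss of signal relative to DMSO.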
# [7] = target: human AKT serine/threonine Kinase 1 (AKT1), AKT1 (gene 207) (UniProt P31749); experiment: NVS_ENZ_hAKT1: NovaScreen (NVS) Enzymatic Assay for human AKT serine/threonine Kinase 1 (AKT1) (AID 2283138)
# Sequence of human AKT serine/threonine Kinase 1 (AKT1), AKT1 (gene 207) (P31749 whole entry, looked up): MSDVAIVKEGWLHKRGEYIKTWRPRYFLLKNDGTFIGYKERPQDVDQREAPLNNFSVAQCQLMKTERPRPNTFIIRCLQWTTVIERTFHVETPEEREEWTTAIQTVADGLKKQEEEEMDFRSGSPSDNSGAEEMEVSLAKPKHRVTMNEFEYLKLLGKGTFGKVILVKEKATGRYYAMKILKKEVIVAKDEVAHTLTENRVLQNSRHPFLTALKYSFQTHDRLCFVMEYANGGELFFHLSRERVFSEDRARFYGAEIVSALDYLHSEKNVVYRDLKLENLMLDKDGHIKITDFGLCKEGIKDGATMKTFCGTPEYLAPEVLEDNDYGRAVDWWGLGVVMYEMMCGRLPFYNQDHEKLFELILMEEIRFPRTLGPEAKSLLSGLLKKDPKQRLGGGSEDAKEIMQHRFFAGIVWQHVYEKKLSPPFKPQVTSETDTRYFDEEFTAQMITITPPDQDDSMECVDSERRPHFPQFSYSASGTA
# Summary of the method: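 Fluorescence and mobility-shift readout of kinase activity, taken 1 h post-dosing in a cell-free format with recombinant protein. Primary screen at 25 uM in duplicate; hits (e.g. 30% inhibition) retested in concentration series topping at 50 uM.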
# rat CYP3A1, gene 25642 = experiment: NVS_ADME_rCYP3A1: NovaScreen (NVS) CYP450-related Enzyme Activity (ADME) Assay for rat CYP3A1 (AID 2283126)
# Summary of the method: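 Compounds went first at 10 uM duplicate, then to series with 20 uM maximum. Fluorescence from substrate turnover by the recombinant enzyme was measured 0.5 h post-dosing, inhibition scored against acetonitrile vehicle.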
# [8] = target: rat CYP3A2, Cyp3a2 (gene 266682) (UniProt P05183); experiment: NVS_ADME_rCYP3A2: NovaScreen (NVS) CYP450-related Enzyme Activity (ADME) Assay for rat CYP3A2 (AID 2283128)
# Summary of the method: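 Fluorescence readout of extracted rat CYP3A2 activity 0.5 h post-dose, acetonitrile as negative control. Single-point testing in duplicate at 10 uM, followed by concentration series to a 20 uM maximum for actives.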
# [9] = target: rat CYP2C13, Cyp2c13 (gene 171521) (UniProt P20814); experiment: NVS_ADME_rCYP2C13: NovaScreen (NVS) CYP450-related Enzyme Activity (ADME) Assay for rat CYP2C13 (AID 2283121)
# Sequence of rat CYP2C13, Cyp2c13 (gene 171521) (P20814 whole entry, looked up): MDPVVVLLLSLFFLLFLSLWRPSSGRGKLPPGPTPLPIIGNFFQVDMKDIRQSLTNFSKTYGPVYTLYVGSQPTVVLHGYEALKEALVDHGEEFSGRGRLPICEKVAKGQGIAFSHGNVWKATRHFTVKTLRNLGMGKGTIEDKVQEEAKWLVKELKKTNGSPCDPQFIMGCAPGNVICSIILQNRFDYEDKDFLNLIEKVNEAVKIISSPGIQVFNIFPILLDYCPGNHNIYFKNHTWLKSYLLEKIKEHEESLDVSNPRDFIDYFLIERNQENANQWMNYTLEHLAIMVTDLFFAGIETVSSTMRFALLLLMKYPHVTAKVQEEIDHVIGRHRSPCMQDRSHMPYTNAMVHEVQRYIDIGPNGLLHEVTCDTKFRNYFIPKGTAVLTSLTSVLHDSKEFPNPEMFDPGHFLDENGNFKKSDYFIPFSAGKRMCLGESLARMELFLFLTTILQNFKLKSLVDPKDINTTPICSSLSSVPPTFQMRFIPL
# Summary of the method: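 Inhibition is read as decreased fluorescent product formation, referenced to acetonitrile vehicle. Cell-free recombinant rat Cyp2c13 reaction ran 0.75 hour; compounds first at 10 uM in duplicate, then concentration series for actives.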
# [10] = target: human AKT serine/threonine Kinase 2 (AKT2), AKT2 (gene 208) (UniProt P31751); experiment: NVS_ENZ_hAKT2: NovaScreen (NVS) Enzymatic Assay for human AKT serine/threonine Kinase 2 (AKT2) (AID 2283141)
# Sequence of human AKT serine/threonine Kinase 2 (AKT2), AKT2 (gene 208) (P31751 whole entry, looked up): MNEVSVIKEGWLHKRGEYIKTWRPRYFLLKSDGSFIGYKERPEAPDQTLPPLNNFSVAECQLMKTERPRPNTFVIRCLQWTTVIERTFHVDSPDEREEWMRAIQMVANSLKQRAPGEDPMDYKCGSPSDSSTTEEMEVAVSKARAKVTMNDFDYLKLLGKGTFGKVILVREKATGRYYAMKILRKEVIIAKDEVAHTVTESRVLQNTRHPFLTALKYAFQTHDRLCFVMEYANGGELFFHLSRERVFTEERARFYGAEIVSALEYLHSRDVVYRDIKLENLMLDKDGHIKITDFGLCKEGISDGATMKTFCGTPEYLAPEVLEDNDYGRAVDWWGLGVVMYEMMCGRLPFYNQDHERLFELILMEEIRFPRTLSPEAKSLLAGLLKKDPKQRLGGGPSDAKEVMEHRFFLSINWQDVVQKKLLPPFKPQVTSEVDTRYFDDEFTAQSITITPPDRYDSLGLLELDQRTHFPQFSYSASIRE
# Summary of the method: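 Cell-free fluorescence/electrophoretic mobility shift readout of recombinant human AKT2 activity, 1 h after chemical dosing. Duplicate primary screen at 25 uM, then singleton concentration-response up to 50 uM; loss of signal versus DMSO baseline.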
# [11] = target: human Caspase 4 (CASP4), CASP4 (gene 837) (UniProt P49662); experiment: NVS_ENZ_hCASP4: NovaScreen (NVS) Enzymatic Assay for human Caspase 4 (CASP4) (AID 2283143)
# Sequence of human Caspase 4 (CASP4), CASP4 (gene 837) (P49662 whole entry, looked up): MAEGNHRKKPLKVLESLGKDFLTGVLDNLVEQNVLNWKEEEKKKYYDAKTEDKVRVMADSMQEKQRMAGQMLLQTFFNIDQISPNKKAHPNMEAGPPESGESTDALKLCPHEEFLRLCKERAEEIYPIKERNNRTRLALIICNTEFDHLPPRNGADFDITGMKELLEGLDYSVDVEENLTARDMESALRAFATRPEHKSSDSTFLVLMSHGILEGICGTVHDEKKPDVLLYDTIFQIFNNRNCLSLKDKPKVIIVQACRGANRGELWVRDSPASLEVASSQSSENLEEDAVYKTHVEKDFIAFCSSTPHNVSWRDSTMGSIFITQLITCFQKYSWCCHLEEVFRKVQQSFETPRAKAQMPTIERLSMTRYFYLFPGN
# Summary of the method: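 Compounds were first tested in duplicate at 25 uM, and hits were titrated singly to a 50 uM maximum. Recombinant protease from E. coli was read by fluorescence 2 h post-dose, and activity loss was fitted against the DMSO baseline.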
# [12] = target: rat CYP2A1, Cyp2a1 (gene 24894) (UniProt P11711); experiment: NVS_ADME_rCYP2A1: NovaScreen (NVS) CYP450-related Enzyme Activity (ADME) Assay for rat CYP2A1 (AID 2283114; active = hit-call score of the fitted dose curve at least 0.9, where 1 is the maximum; inactive = score below 0.9)
# Sequence of rat CYP2A1, Cyp2a1 (gene 24894) (P11711 whole entry, looked up): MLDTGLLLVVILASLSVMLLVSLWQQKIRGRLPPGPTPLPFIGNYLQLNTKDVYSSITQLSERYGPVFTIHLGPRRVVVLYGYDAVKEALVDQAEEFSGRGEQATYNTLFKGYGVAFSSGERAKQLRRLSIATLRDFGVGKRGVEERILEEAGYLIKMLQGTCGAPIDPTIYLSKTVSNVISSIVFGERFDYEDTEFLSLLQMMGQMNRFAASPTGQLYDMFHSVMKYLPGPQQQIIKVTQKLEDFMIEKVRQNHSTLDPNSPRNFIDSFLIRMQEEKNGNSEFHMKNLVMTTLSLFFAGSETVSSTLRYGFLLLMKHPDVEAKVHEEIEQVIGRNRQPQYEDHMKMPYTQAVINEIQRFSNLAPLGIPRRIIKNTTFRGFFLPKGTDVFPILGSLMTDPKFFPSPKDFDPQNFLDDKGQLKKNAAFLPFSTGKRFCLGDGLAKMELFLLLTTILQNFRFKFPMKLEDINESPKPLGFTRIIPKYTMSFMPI
# Summary of the method: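 Cell-free fluorescence enzyme-activity read on recombinant rat CYP2A1, taken 0.75 h post-dosing. Compounds were screened in duplicate at 10 uM, then hits tested in concentration series (max 20 uM); inhibition scored relative to acetonitrile baseline.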
# [13] = target: rat CYP2C11, Cyp2c11 (gene 29277) (UniProt P08683); experiment: NVS_ADME_rCYP2C11: NovaScreen (NVS) CYP450-related Enzyme Activity (ADME) Assay for rat CYP2C11 (AID 2283118)
# Summary of the method: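 Screened first at 10 uM in duplicate, hits followed by concentration-response. Recombinant rat enzyme activity monitored by fluorescence 0.33 h post-dosing, normalised to acetonitrile negative control.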
# rat CYP2C6, gene 293989 = experiment: NVS_ADME_rCYP2C6: NovaScreen (NVS) CYP450-related Enzyme Activity (ADME) Assay for rat CYP2C6 (AID 2283120)
# Summary of the method: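 Compounds first tested in duplicate at 10 uM, hits (e.g. 30% inhibition) re-run in singleton dose series to a 20 uM top concentration. Enzyme activity of recombinant rat CYP2C6 measured via fluorescent substrate turnover after 1 h; acetonitrile baseline.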
# [14] = target: rat CYP2D2, Cyp2d26 (gene 25053) (UniProt P10634); experiment: NVS_ADME_rCYP2D2: NovaScreen (NVS) CYP450-related Enzyme Activity (ADME) Assay for rat CYP2D2 (AID 2283124)
# Summary of the method: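 Single-concentration duplicate testing at 10 uM, followed by concentration-response (top 20 uM) for chemicals passing threshold. Enzyme activity of the recombinant rat isoform measured by fluorescence after 0.75 h, acetonitrile as baseline.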
smiles,measurement,setting,value
CCCCOC(=O)C(C)Oc1ccc(Oc2ccc(C(F)(F)F)cn2)cc1 (stereo not given),outcome,[1],inactive
CCOC(=O)[C@H](C)Oc1ccc(Oc2nc3ccc(Cl)cc3o2)cc1,outcome,[1],inactive
c1ccc2[nH]c(-c3cscn3)nc2c1,AC50,[2],25 µM (active)
same,AC50,[3],19.8 µM (active)
O=C(O)C1(C(=O)Nc2ccc(Cl)cc2Cl)CC1,AC50,[4],39.2 µM (active)
same,AC50,[5],3.02 µM (active)
same,AC50,CDK2 (gene 1017),7.29 µM (active)
same,AC50,[6],7.55 µM (active)
same,AC50,[2],12.7 µM (active)
CCCCC(CC)COC(=O)c1ccccc1C(=O)O (stereo not given),AC50,[1],7.13 µM (active)
same,outcome,[3],inactive
COC(=O)c1cccc(C)c1S(=O)(=O)NC(=O)Nc1nc(OCC(F)(F)F)nc(N(C)C)n1,outcome,Caspase-3 (Homo sapiens),inactive
same,outcome,[6],inactive
CC(C)CCCCCCc1ccc(O)cc1,AC50,[1],2.75 µM (active)
same,outcome,[7],inactive
same,outcome,[3],inactive
N[C@@H](Cc1cc(I)c(Oc2ccc(O)c(I)c2)c(I)c1)C(=O)O,AC50,[5],8.73 µM (active)
same,outcome,CDK2 (gene 1017),inactive
CCCCOC(=O)[C@@H](C)Oc1ccc(Oc2ccc(C(F)(F)F)cn2)cc1,outcome,[1],inactive
same,outcome,[7],inactive
CCN(Cc1c(F)cccc1Cl)c1c([N+](=O)[O-])cc(C(F)(F)F)cc1[N+](=O)[O-],AC50,[1],10 µM (active)
same,AC50,"rat CYP3A1, gene 25642",6.19 µM (active)
same,AC50,[8],4.04 µM (active)
S=C([S-])NCCNC(=S)[S-].[Mn+2],AC50,[1],5.86 µM (active)
same,AC50,[9],10 µM (active)
same,AC50,"rat CYP3A1, gene 25642",7.1 µM (active)
same,AC50,[5],15.1 µM (active)
same,AC50,[7],1.05 µM (active)
same,AC50,[10],606 nM (active)
same,outcome,[11],inactive
same,AC50,CDK2 (gene 1017),11.4 µM (active)
same,outcome,[6],inactive
same,AC50,[2],3.93 µM (active)
same,AC50,[3],25 µM (active)
S=C(S)NCCNC(=S)S.[Mn+2].[S-]C([S-])=NCCN=C([S-])[S-].[Zn+2],outcome,[1],inactive
same,outcome,[9],inactive
same,AC50,"rat CYP3A1, gene 25642",10 µM (active)
same,AC50,[4],4.22 µM (active) and 4.27 µM (active)
same,AC50,[7],683 nM (active) and 1.49 µM (active)
same,outcome,Caspase-3 (Homo sapiens),inactive
same,AC50,[10],1.64 µM (active) and 1.94 µM (active)
same,AC50,[11],179 nM (active)
same,outcome,[11],inactive
same,AC50,CDK2 (gene 1017),0.879 µM (active)
same,outcome,[6],inactive
same,AC50,[2],5.4 µM (active)
same,AC50,[3],18.2 µM (active) and 33.6 µM (active)
OB(O)O,outcome,[10],inactive
CC(C)(c1ccc(O)cc1)c1ccc(O)cc1,AC50,[12],4.1 µM (active) [middle of 4 runs]
same,AC50,[13],1.16 µM (active) [middle of 4 runs]
same,AC50,[9],4.5 µM (active) [middle of 4 runs]
same,AC50,"rat CYP3A1, gene 25642",9.88 µM (active)
same,AC50,[8],8.05 µM (active)
same,outcome,[6],inactive
same,AC50,[3],25.4 µM (active)
C#CCOC(=O)[C@@H](C)Oc1ccc(Oc2ncc(Cl)cc2F)cc1,AC50,[1],1.5 µM (active)
same,outcome,[12],inactive
same,AC50,[13],1.1 µM (active)
same,AC50,"rat CYP2C6, gene 293989",310 nM (active)
CN(C)C(=O)Nc1ccc(Cl)c(Cl)c1,AC50,[12],316 nM (active)
same,AC50,"rat CYP3A1, gene 25642",5.82 µM (active)
same,outcome,[7],inactive
COC(=O)CSc1cc(N=c2sc(=O)n3n2CCCC3)c(F)cc1Cl,outcome,[14],inactive
Cc1nn(C)c(Oc2ccccc2)c1C=NOCc1ccc(C(=O)OC(C)(C)C)cc1,AC50,[1],3.32 µM (active)
same,outcome,[9],inactive
CCNc1nc(N)nc(Cl)n1,AC50,[3],22.1 µM (active)
C[C@]12CC[C@@H]3c4ccc(O)cc4C[C@@H](CCCCCCCCCS(=O)CCCC(F)(F)C(F)(F)F)[C@H]3[C@@H]1CC[C@@H]2O (stereo not given in full),outcome,[6],inactive
COC(=O)c1c(Cl)nn(C)c1S(=O)(=O)NC(=O)Nc1nc(OC)cc(OC)n1,AC50,[3],21.1 µM (active)
O=C(Nc1ccc([N+](=O)[O-])cc1Cl)c1cc(Cl)ccc1O,outcome,[7],inactive
same,outcome,Caspase-3 (Homo sapiens),inactive
same,outcome,[10],inactive
same,outcome,[3],inactive
CCCN(CCC)c1c([N+](=O)[O-])cc(C(F)(F)F)c(N)c1[N+](=O)[O-],outcome,[6],inactive
COC(=O)c1ccccc1C(=O)O,AC50,[1],5.84 µM (active)
same,outcome,[12],inactive
